A selection: hits, their analogues and other compounds. The true share with any hit is near 3.8%.
NTMT1 inh – NTMT1 methyltransferase inhibition | NTMT1 MTase-Glo SAH luminescence, purified enzyme | 59,000 compounds, 2.5% hits | Potency, µM (top dose mostly 114 µM), inactives show at the top dose activity change, negative = inhibition, actives largely listed as inhibitors;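 also: potency is read from the fitted curve at half-maximal effect; plate controls were DMSO vehicle for no effect and no enzyme for full effect; nearly all actives have a fitted effect of over 65% in size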
Target sequence (Q9BV86 whole entry, looked up): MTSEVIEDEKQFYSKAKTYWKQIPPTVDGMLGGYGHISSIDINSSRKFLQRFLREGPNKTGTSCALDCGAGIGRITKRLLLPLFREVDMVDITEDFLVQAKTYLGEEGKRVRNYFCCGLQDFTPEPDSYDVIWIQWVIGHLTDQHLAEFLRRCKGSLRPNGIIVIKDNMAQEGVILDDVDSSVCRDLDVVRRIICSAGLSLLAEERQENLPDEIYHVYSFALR
FH mod – Identification of activators of human fumarate hydratase by quantitative high-throughput screening. Fumarate hydratase, mitochondrial (Homo sapiens), P07954. FH coupled MDH/diaphorase resazurin fluorescence, 15 min. Potency, µM (doses to about 79.9 µM), for inactives: at the top dose activity change, negative = inhibition, usual class: inhibitors. 54,000 compounds, 0.22% hits. AID 1347055, 2019; also: potency is read from the fitted curve at half-maximal effect; % is scaled to controls: 0 for no effect and ±100 for the full control effect; the screen sought activators but most active calls are inhibition curves; nearly all actives have a fitted effect of over 45% in size
DRV1 agonist – activates human resolvin D1 receptor GPR32 | O75388 | CHO-K1 GPR32 beta-arrestin PathHunter luminescence, 90 min; zero percent set by DMSO-only wells | activation, % at 76.9 µM | 48,000 compounds, 2.5% hits | AID 1346428;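 active = activation of at least 60% and not above a set upper limit, about 1 call in 100 departs from these limits; inconclusive = activation of 40% to 60%, or above that upper limit; inactive = activation under 40%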; also: 0% is about no effect
Target sequence (O75388 whole entry, looked up): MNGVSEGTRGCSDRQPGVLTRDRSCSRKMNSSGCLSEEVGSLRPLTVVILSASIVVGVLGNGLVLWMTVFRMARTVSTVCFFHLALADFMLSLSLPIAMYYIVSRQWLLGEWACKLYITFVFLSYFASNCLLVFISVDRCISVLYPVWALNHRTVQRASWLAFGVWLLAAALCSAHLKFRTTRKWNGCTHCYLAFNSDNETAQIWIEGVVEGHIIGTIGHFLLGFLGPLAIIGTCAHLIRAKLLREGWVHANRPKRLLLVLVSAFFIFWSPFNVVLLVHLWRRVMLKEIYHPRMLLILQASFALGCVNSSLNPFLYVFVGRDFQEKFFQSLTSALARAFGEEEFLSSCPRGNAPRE
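Using DMSO wells as EC0, agonist-induced signal was taken as chemiluminescence from beta-Gal reconstituted upon beta-arrestin recruitment to GPR32 in CHO-K1 cells after 90 min compound treatment.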
SKOV3 invasion – inhibitors of ovarian cancer cell adhesion and invasion in omental model; Potency, µM (series often up to 45.8 µM), for inactives: at the top dose activity change, negative = inhibition, actives largely listed as inhibitors; SKOV3ip1-GFP adhesion/invasion on 3D omental model, fluorescence; 46,000 compounds, 0.1% hits;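 also: potency is read from the fitted curve at half-maximal effect; plate controls were DMSO wells for no effect and tomatine positive control wells for full effect; nearly all actives have a fitted effect of over 65% in size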
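Primary human omental fibroblast/mesothelial 3D culture pre-formed 48 h. SKOV3ip1-GFP cells added with compounds (0.36-46 umol/L), incubated 2 h RT/16 h 37 C, fixed; GFP cells quantified at 488/509 nm.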
* hit, by the source's call; ! = a repeat was not active; [ ] = remark or other dose. Unless noted, calls follow the shape of the dose curve; as a rule, active = well fitted curve in the direction sought with a large enough effect; inconclusive = small, poorly fitted or top-dose-only effect, or another doubt; inactive = no such curve, though single readings can be large; an effect the other way counts as inactive or inconclusive.

Results for CCCCN(CCCC)CC(O)Cn1cc(/C=C/C(=O)c2ccccc2)c2ccccc21 (stereo not drawn) ?
NTMT1 inh: 7.2%; FH mod: -7.6%; DRV1 agonist: 88.2*; SKOV3 invasion: -4.1%

What do the screens show for `COc1cc(NS(=O)(=O)c2ccc3[nH]c4c(c3c2)CCCCCC4)cc(OC)c1`?
NTMT1 inh: 10.4%; FH mod: inconclusive; DRV1 agonist: 101.9*; SKOV3 invasion: 0.9%

What do the screens show for `Fc1ccccc1OCc1nc(-c2ccc(-n3cccc3)cc2)no1`?
NTMT1 inh: -14.8%; FH mod: -0.3%; DRV1 agonist: inconclusive; SKOV3 invasion: -4.8%

Results for CC(C)(O)Cn1c(NC(=O)c2ccc(-c3cn[nH]c3)s2)nc2cc(CN3CCOCC3)ccc21 ?
NTMT1 inh: inconclusive; FH mod: 5.8%[53.3 µM]; SKOV3 invasion: inconclusive

Results for CCCCCCCCCCCC[N+](C)(C)Cc1ccccc1 ?
NTMT1 inh: inconclusive; FH mod: -1.8%[53.3 µM]; DRV1 agonist: -16.2

Results for O=C(NCCSc1c(-c2ccc(F)cc2)[nH]c2ccccc12)c1ccc(S(=O)(=O)N2CCOCC2)cc1 ?
NTMT1 inh: 8.7%; FH mod: -15.6%; DRV1 agonist: -20.0; SKOV3 invasion: inconclusive

What do the screens show for `CC1CCN(C(=O)c2cc3c(=O)n(C)c4ccccc4c3s2)CC1`?
NTMT1 inh: -3.3%; FH mod: -22.6%; DRV1 agonist: -6.8; SKOV3 invasion: 24.1%

How did O=C(CN1CCN(Cc2ccc(F)cc2)C1=O)NCc1ccc(F)cc1 do in these assays?
NTMT1 inh: -4.3%; FH mod: -22.7%; DRV1 agonist: -14.7; SKOV3 invasion: inactive

What do the screens show for `COc1ccccc1CNc1nc(-c2ccco2)nn1S(=O)(=O)c1ccc(Cl)cc1`?
NTMT1 inh: -3.5%; FH mod: -8.5%; DRV1 agonist: -20.7; SKOV3 invasion: -3.1%

Results for COc1ccccc1N1CCN(C(=O)c2oc3ccccc3c2N)CC1 ?
DRV1 agonist: 70.9*; SKOV3 invasion: inactive

What do the screens show for `Nc1ncnc2c1c(-c1cccc(OCc3ccccc3)c1)cn2C1CC(CN2CCC2)C1` (stereo not drawn)?
NTMT1 inh: 10µM*!; FH mod: -16.3%; SKOV3 invasion: 3.0%

What do the screens show for `O=C1CC2(CCCC2)CC(=O)N1`?
NTMT1 inh: 16.0%[57.5 µM]; FH mod: -2.8%[53.3 µM]; DRV1 agonist: 65.4*

Results for COc1ccc(-c2nc(C)c(CCNC(=O)C(=O)Nc3c(C)cccc3C)s2)cc1OC ?
NTMT1 inh: 11.1%; FH mod: -7.0%; DRV1 agonist: 70.0*; SKOV3 invasion: 2.0%

How did COc1cc(Nc2nc(SCC(=O)c3ccc(Cl)c(Cl)c3)nc3ccccc23)cc(OC)c1 do in these assays?
NTMT1 inh: 12.1%; FH mod: -9.9%; DRV1 agonist: -25.5; SKOV3 invasion: inactive

How did CCOc1cccc2sc(N(Cc3cccnc3)C(C)=O)nc12 do in these assays?
NTMT1 inh: 2.5%; FH mod: 0.0%; DRV1 agonist: -8.2; SKOV3 invasion: 2.1%

Results for CCOC(=O)c1ccc(NC(=O)COc2cccc3c(=O)n(C)ccc23)cc1 ?
NTMT1 inh: -14.8%; FH mod: -12.3%; DRV1 agonist: 68.7*; SKOV3 invasion: -3.3%

How did O=C(Nc1cccc2c(=O)cc(-c3nn[nH]n3)oc12)c1ccc(OCCCCc2ccccc2)cc1 do in these assays?
NTMT1 inh: 17.8µM*; FH mod: inconclusive; DRV1 agonist: 93.6*; SKOV3 invasion: -12.2%

What do the screens show for `COc1ccc(N(Cc2cccs2)C(=O)c2ccc(OCC(C)C)cc2)cc1`?
NTMT1 inh: 3.2%; FH mod: -25.7%; DRV1 agonist: -30.0; SKOV3 invasion: -1.5%

How did Cc1cccc(-n2nc(C)c(C(=O)Nc3cc(C)ccc3C)c2-n2cccc2)c1 do in these assays?
NTMT1 inh: 1.0%; FH mod: -14.1%; DRV1 agonist: -19.8; SKOV3 invasion: 19.2%

How did COCCCNC(=O)c1sc2nc(C)c(C(=O)Nc3ccc(C)cc3C)c(-c3ccc(Br)cc3)c2c1N do in these assays?
NTMT1 inh: -9.9%; FH mod: -23.3%; DRV1 agonist: -1.4; SKOV3 invasion: 21.4%

Results for C#C[C@]1(O)CC[C@H]2[C@@H]3CCc4cc(OC)ccc4[C@H]3CC[C@@]21C ?
NTMT1 inh: 2.0%; FH mod: -9.1%[53.3 µM]; DRV1 agonist: 68.5*

How did CCN(C(=O)CSc1ncc(S(=O)(=O)c2ccc(C)c(Cl)c2)c(=O)[nH]1)c1cccc(C)c1 do in these assays?
NTMT1 inh: inconclusive; FH mod: -19.7%; DRV1 agonist: 75.4*; SKOV3 invasion: 7.4%

How did COc1ccccc1C(=O)N(Cc1nc(-c2cccc(C)c2)no1)C(C)C do in these assays?
NTMT1 inh: -25.7%; FH mod: -4.8%; DRV1 agonist: 86.6*; SKOV3 invasion: inactive

Results for CCC(=O)N1CCc2cc(CNC(=O)Nc3ccc(OC)cc3OC)ccc21 ?
NTMT1 inh: -3.7%; FH mod: -5.5%; DRV1 agonist: -2.0; SKOV3 invasion: -4.9%

How did CN1C/C=C/CCOc2cccc(c2)-c2ccnc(n2)Nc2cccc(c2)C1 do in these assays?
NTMT1 inh: 39.8µM*; FH mod: 9.9%

Results for CC(NC(=O)Cn1c(=O)oc2cc(S(=O)(=O)N3CCCCCC3)ccc21)c1ccccc1 (stereo not drawn) ?
NTMT1 inh: -18.4%; FH mod: 3.3%; DRV1 agonist: -23.6; SKOV3 invasion: -6.1%

What do the screens show for `Cc1cc2nn(-c3ccccc3)nc2cc1NC(=O)Cc1ccc(Cl)cc1`?
NTMT1 inh: 0.2%; FH mod: -29.4%; DRV1 agonist: -13.1; SKOV3 invasion: -2.0%

Results for Cc1ccc2c(c1)C(c1ccccc1)N(C(=O)Cc1ccc(F)cc1)CC(=O)N2 (stereo not drawn) ?
NTMT1 inh: -8.6%; FH mod: -6.6%; DRV1 agonist: -20.8; SKOV3 invasion: 3.1%

What do the screens show for `CCCCOc1ccccc1C(=O)Nc1onc2c1CCCC2`?
NTMT1 inh: -28.6%; FH mod: -35.3%; DRV1 agonist: -12.3; SKOV3 invasion: -20.5%

How did O=C(CN1C(=O)N/C(=C\c2cccn2-c2cccc(C(=O)O)c2)C1=O)Nc1cccc(F)c1 do in these assays?
NTMT1 inh: 0.9%[57.5 µM]

How did CCCCCCCCOc1ccccc1C(=O)Nc1ccc(C(=O)OCC[N+](C)(CC)CC)cc1 do in these assays?
NTMT1 inh: 3.55µM*!; FH mod: -14.5%[53.3 µM]; DRV1 agonist: -55.9; SKOV3 invasion: -3.9%

What do the screens show for `O=C(Nc1ccc(O)c(-c2nc3ccccc3o2)c1)c1ccco1`?
NTMT1 inh: 19.1%; FH mod: -2.8%; DRV1 agonist: 84.1*; SKOV3 invasion: 0.4%

How did COc1ccc(-c2oc3ncn4nc(-c5ccccc5C)nc4c3c2-c2ccc(OC)cc2)cc1 do in these assays?
NTMT1 inh: 3.5%; FH mod: inconclusive; DRV1 agonist: -7.3; SKOV3 invasion: inactive

What do the screens show for `O=C(c1ccc(F)c(F)c1Nc1ccc(I)cc1F)N1CC(O)([C@@H]2CCCCN2)C1`?
NTMT1 inh: 31.6µM*!; FH mod: -1.6%

Compound activity deposited in PubChem BioAssay by National Center for Advancing Translational Sciences (NCATS).
